Records with an inconclusive call do not appear. The source made the active and inactive calls. The call rests on the fitted dose curve; in most records, active means well fitted inhibition curve with a large enough effect in the repeat runs; inconclusive means weak or mixed curves; inactive means no such curve, though single readings can be large or run the other way.
The compounds below were run against Cytochrome P450 2C19 (Homo sapiens) (UniProt P33261) (assay: Cytochrome P450 Family 2 Subfamily C Member 19 (CYP2C19) small molecule antagonists: luciferase reporter qHTS assay (AID 1671197; further: nearly all actives have a fitted effect of over 65% in size)). Details: P450-Glo CYP2C19 enzyme, luciferin luminescence, 1 h; series mostly up to 115 µM.
Chain of Cytochrome P450 2C19 (Homo sapiens) (P33261 whole entry, looked up): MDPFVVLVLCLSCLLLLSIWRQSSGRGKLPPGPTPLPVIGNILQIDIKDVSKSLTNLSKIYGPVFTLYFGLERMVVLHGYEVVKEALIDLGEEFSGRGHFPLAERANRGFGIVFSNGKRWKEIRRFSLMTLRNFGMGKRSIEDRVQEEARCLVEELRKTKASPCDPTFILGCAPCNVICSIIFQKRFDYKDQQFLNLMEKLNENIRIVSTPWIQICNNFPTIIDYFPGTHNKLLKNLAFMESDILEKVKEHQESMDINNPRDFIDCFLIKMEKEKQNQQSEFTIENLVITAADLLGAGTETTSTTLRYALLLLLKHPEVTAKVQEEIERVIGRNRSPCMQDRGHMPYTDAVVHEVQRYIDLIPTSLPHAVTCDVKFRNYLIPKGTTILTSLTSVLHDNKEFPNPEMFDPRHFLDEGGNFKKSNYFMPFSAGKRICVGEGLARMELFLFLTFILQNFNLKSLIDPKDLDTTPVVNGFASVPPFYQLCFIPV
Text: National Center for Advancing Translational Sciences [NCATS]
U.S. Environmental Protection Agency [EPA]
National Institutes of Environmental Health Sciences [NIEHS]
National Toxicology Program [NTP]
U.S. Food and Drug Administration [FDA]
Cytochrome P450 (CYP) enzymes are membrane-bound hemeproteins that play a key role in metabolism of drugs and xenobiotics. Evaluation of the effect of chemicals on CYP isozymes is useful to minimize the adverse drug reactions and toxicities in drug development process. Tox21 chemicals were tested for their effect on CYP enzyme activities by using P450-Glo (TM) screening systems (Promega Corporation, Madison, WI). These systems provide a luminescent method containing proluciferin substrates and are converted to luciferin products by CYP isozymes. The luciferin products formed are detected with a luciferin detection reagent, and the amount of light produced is proportional to CYP activity. P450-Glo (TM) CYP2C19 screening system (Catalog. No. V9880) was used to detect the compounds that interfere in CYP2C19 activity. The positive control compound used for CYP2C19 assay is ketoconazole (Sigma-Aldrich, St. Louis, MO).
Tox21 Assay Protocol Summary:
Two ul of enzyme-substrate mix was dispensed into medium binding white/solid 1536-well plates (Greiner Bio-One North America Inc., Monroe, NC) using a BioRaptr Flying Reagent Dispenser (FRD, Beckman Coulter, Brea, CA). Compounds dissolved in DMSO and positive control (ketoconazole) were transferred to the assay plates at 23 nl using a Pintool station (Wako, San Diego, CA). The assay plates were incubated at room temperature for 10 min. Then 2 ul of NADPH regeneration solution was added to each well of the assay plates using an FRD and incubated at 37C for 1 h. The reaction was stopped by adding 4 ul of detection reagent using an FRD and after 20 min incubation at room temperature the luminescence signal was measured using a ViewLux plate reader (Perkin Elmer, Shelton, CT). Data were expressed as relative luminescence units.
On the % scale 0 is the no-effect control and ±100 the full control effect; potency means the concentration at half of the fitted maximal effect.

Structure (SMILES) | Potency | activity change, negative = inhibition
Cc1ccc(S(=O)(=O)C(I)I)cc1 | 1.59 µM (active) | 
O=C1CCCCCCCCCCCCCC1 | inactive | 
O=C1CCC/C=C\CCCCCCCCCC1 | inactive | 
Cn1c(=O)[nH]c2ncn(C)c2c1=O | inactive | 
CN1CCN(c2ccccc2/C=C2\SCCN(c3ccc(Cl)c(Cl)c3)C2=O)CC1 | 5.03 µM (active) | 
CCC1(C)C(=O)N(Cl)C(=O)N1Cl (stereo not given) | inactive | 
Cc1ccc2nc(-c3ccc(N)cc3)sc2c1S(=O)(=O)O | 22.1 µM (active) | 
O=C(NCc1ncc(C(F)(F)F)cc1Cl)c1c(Cl)cccc1Cl | 20 µM (active) | 
O=S(=O)(c1ccc(OCc2ccccc2)cc1)c1ccccc1O | 6.33 µM (active) | 
CC(C)(c1ccc(Oc2ccc(N)cc2)cc1)c1ccc(Oc2ccc(N)cc2)cc1 | 7.96 µM (active) | 
CCC(O)CO (stereo not given) | inactive | 
ClC(c1ccccc1)(c1ccccc1)c1ccccc1 | 0.224 µM (active) | 
CC(C)(C)c1ccc(OC2CCCCC2O)cc1 (stereo not given) | 31.7 µM (active) | 
CCN(CCC#N)c1ccc(N=Nc2ccc([N+](=O)[O-])cc2)cc1 | inactive | 
CCc1cccc(CC)c1 | inactive | 
CC1CCC(C(C)(C)O)CC1 (stereo not given) | inactive | 
Nc1ccc(Oc2cccc(Oc3ccc(N)cc3)c2)cc1 | 11.2 µM (active) | 
CCSCC | inactive | 
CCc1c(C)cc(N)c(CC)c1N | 14.2 µM (active) | 
COc1cc(OC)nc(NC(=O)NS(=O)(=O)Nc2ccccc2C(=O)N(C)C)n1 | 39.9 µM (active) | 

Structure (SMILES) | Potency | activity change, negative = inhibition
O=c1[nH]cccc1O | inactive | 
O=C(c1ccccc1)c1ccc(Cl)cc1 | 15.9 µM (active) | 
CCC(C)(C)c1ccc(CC(C)CN2C[C@@H](C)O[C@@H](C)C2)cc1 (stereo not given in full) | 11 µM (active) | 
CN(C)CCOc1ccc(/C(=C(/CCCl)c2ccccc2)c2ccccc2)cc1 | 52.8 µM (active) | 
CN1CCN(C)CC1 | inactive | 
CC(CC(C)(C)C)CC(C)(C)CC(C)(C)C (stereo not given) | inactive | 
C=CC(C)(C)O | inactive | 
O=C1OC(=O)c2cc(-c3ccc4c(c3)C(=O)OC4=O)ccc21 | 8.94 µM (active) | 
CCCCCCCCCCCCS(=O)(=O)Cl |  | -3.93% [at 23.6 µM] (inactive)
COc1ccc(OC)c(N=Nc2c(O)ccc3ccccc23)c1 | 10 µM (active) | 
COc1cc(/C=C/C(=O)CC(=O)/C=C/c2ccc(O)c(OC)c2)ccc1O | 10.1 µM (active) | 
Cc1ccc(Cl)c(N)c1Cl | inactive | 
CCN(CC)c1ccc(C=O)cc1 | 15.9 µM (active) | 
CC(C=O)c1ccccc1 (stereo not given) | 79.6 µM (active) | 
O=C(Nc1ccccc1)c1cc(Cl)ccc1O | 35.6 µM (active) | 
O=C1OC(O)C(C(Cl)Cl)=C1Cl (stereo not given) | inactive | 
C/C=C/C(=O)OCC(C)C | inactive | 
Nc1c(Br)cc([N+](=O)[O-])cc1Br | 79.6 µM (active) | 
CCOc1ccc([N+](=O)[O-])cc1 | 8.09 µM (active) | 
Oc1ccc(C2(c3ccc(O)c(C4CCCCC4)c3)CCCCC2)cc1C1CCCCC1 | 8.94 µM (active) | 

— PubChem BioAssay (Tox21)
